Pf growth 96h: P. falciparum growth inhibition at 96 hour, primary screen for plastid delayed-death inhibitors; P. falciparum luciferase reporter growth, 96 h; Potency, µM (doses to about 28.7 µM), usual class: inhibitors; 320,000 compounds, 6.9% hits; AID 504834
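Cell-based qHTS: luciferase-tagged P. falciparum in erythrocytes (2% hematocrit, 0.05% parasitemia final) incubated with compounds for 96 hours, 37 C, 5% CO2; luciferase detection reagent then added and luminescence measured.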
LmPK inh: inhibitors of Leishmania mexicana pyruvate kinase. Q27686. purified LmPK, Kinase-Glo ATP luminescence, 1 h. Potency, µM (series often up to 57.5 µM), actives largely listed as inhibitors. 290,000 compounds, 0.37% hits. AID 1721
Target sequence (Q27686 whole entry, looked up): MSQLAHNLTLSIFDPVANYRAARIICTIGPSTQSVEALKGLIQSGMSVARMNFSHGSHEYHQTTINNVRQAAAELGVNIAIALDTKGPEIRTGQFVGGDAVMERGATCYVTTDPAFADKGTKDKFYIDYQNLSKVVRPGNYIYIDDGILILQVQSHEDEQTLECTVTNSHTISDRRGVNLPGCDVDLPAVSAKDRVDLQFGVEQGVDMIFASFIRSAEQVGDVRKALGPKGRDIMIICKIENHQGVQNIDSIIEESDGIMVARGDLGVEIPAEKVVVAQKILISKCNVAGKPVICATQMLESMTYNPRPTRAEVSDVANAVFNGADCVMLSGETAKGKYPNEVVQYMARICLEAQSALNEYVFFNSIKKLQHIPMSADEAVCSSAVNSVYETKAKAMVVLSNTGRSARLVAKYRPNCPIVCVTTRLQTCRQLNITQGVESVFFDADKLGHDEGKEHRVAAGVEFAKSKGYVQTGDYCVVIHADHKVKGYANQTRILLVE
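In 50 mM imidazole pH 7.2 with 7 mM MgCl2, LmPK (0.1 nM) turned over PEP (0.5 mM) and ADP (0.1 mM) for 1 h at room temperature. Luciferase read-out of ATP.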
Shiga toxin inh: inhibitors of Shiga toxin in Vero cells; AID 2315; Vero cells, Shiga toxin protein synthesis inhibition reporter; 290,000 compounds, 9.2% hits; inhibition, % at 38.7 µM; in the data active = inhibition mostly above about 28%, no sharp cut-off; inactive = mostly below about 43%
Pf growth 48h: P. falciparum growth inhibition at 48 hours (one generation); Potency, µM (top dose mostly 28.7 µM), most hits filed as inhibitors; 310,000 compounds, 5.9% hits; AID 504832; P. falciparum luciferase growth in erythrocytes, 48 h
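Luciferase-expressing P. falciparum in infected erythrocytes (2% hematocrit, 0.1% parasitemia final) in RPMI 1640/0.5% Albumax were exposed to compound for 48 hours at 37 C, 5% CO2; growth read as luminescence.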
CHX counter: counter-screen for Shiga toxin inhibitors: cycloheximide protein synthesis inhibition | cell reporter, cycloheximide protein synthesis inhibition counterscreen | max response, % | 300,000 compounds, 12% hits | AID 2314; in the data active = max response mostly above about 13%, no sharp cut-off; inactive = mostly below about 14%; note: read at 38.3 µM for the half of the compounds with a filed dose
Hits are given with their value; n = inactive; u = inconclusive; x = no result shown; + = active, no number. Compounds with a hit are over-represented: about 22% of the library has one in this group of screens. Unless noted, calls come from the whole dose curve; as a rule, active = well fitted inhibition curve with a large enough effect; inconclusive = small, poorly fitted or top-dose-only effect, or another doubt; inactive = no such curve, though single readings can be large or run the other way.

SMILES | Pf growth 96h | LmPK inh | Shiga toxin inh | Pf growth 48h | CHX counter
O=C(CSC1=NS(=O)(=O)c2cc(F)ccc2N1)NCc1ccccc1Cl | n | x | x | n | x
CCOC(=O)c1ccc(NC(=O)C2CCCN(c3cnccn3)C2)cc1 (stereo not drawn) | n | n | 34.0 | n | 28.9
O=c1[nH]c(/C=C/c2ccccc2[N+](=O)[O-])nc2ccccc12 | n | n | n | n | n
CC1CN(C(=O)C(Sc2ccccc2)c2ccccc2)CC(C)O1 (stereo not drawn) | 10µM | n | n | n | n
O=C1C=C(Nc2ccc(F)cc2)c2ccccc2C1=O | 1µM | x | x | 1.9µM | x
COC(=O)c1ccccc1NC1CC(=O)N(c2c(C)cccc2C)C1=O (stereo not drawn) | x | n | n | n | n
CCOC(=O)N1CCN(C(=O)COC(=O)C2CCN(S(=O)(=O)c3c(Cl)cccc3Cl)CC2)CC1 | n | x | x | u | x
CCN(CC)C(=O)CSc1ccc(C(F)(F)F)cc1[N+](=O)[O-] | n | n | n | n | n
O=S(=O)(NNc1ccc(F)cc1F)c1cccc(Cl)c1 | n | n | n | u | n
O=C(NCC1COc2ccccc2O1)c1ccc(NC(=O)C2CCCO2)cc1 (stereo not drawn) | n | n | 36.5 | n | 14.7
CCn1c(COc2ccccc2C)nnc1SCC(=O)OC | u | n | n | n | n
Cc1cc(NC(=O)CSc2nnc(Nc3ccccc3C)s2)no1 | u | n | n | u | n
COc1ccc(C2(C)NC(=O)N(CC(=O)Nc3ccc(Br)cc3F)C2=O)cc1OC (stereo not drawn) | 3.7µM | n | n | u | n
Cc1ccc(OCc2nnc(SCC(=O)c3ccccc3)n2-c2ccccc2)cc1 | n | n | n | 13µM | n
Cc1c(C(=O)O)cnc2cc(-c3ccc(Cl)cc3)nn12 | n | n | n | n | 16.0
Cc1ccc2cc(NC(=O)c3ccccc3)ccc2n1 | n | n | 67.0 | n | 46.9
CN(CC(=O)Nc1ccc(F)cc1)C(=O)CN1C(=O)NC2(CCCC2)C1=O | n | x | x | n | x
Cc1ccc(Nc2nc(C(=O)NCc3ccco3)cs2)cc1 | u | n | n | u | n
CCOc1ccc(NC(=O)C(C)C(Cc2ccc(C)cc2)C(=O)O)cc1 (stereo not drawn) | u | n | n | x | n
Cc1ccc(O)c(NC(=O)c2ccc3c(c2)C(=O)N(CC(C)C)C3=O)c1 | u | n | x | n | 33
Cc1ccccc1CSc1nnnn1-c1ccc(C(N)=O)cc1 | n | n | n | x | n
COc1ccc(CNC(=O)COC(=O)c2cc3ccccc3o2)cc1 | n | x | x | n | x
O=C(COn1nnc2ccc(Cl)cc21)NCc1ccccc1 | n | n | n | n | n
COc1cc(C=O)ccc1OCCSc1ccc(Cl)cc1 | n | n | 70.0 | n | 22.2
CN(C)/C=C/C(=O)c1cnc(-c2ccccc2)s1 | n | n | 104 | n | 52
SMILES | Pf growth 96h | LmPK inh | Shiga toxin inh | Pf growth 48h | CHX counter
S=C1NC(c2ccccc2)=CC(c2ccccc2)N1 (stereo not drawn) | u | n | n | 10µM | n
CCCC#CCN1CCN(C23CC4CC(CC(C4)C2)C3)CC1 | n | n | n | n | n
COc1ccccc1NC(=O)CSc1nc2n[nH]c(C)c2c(=N)n1-c1ccccc1Cl | n | n | n | 5.9µM | n
CC(CCC(=O)Nc1nncs1)C(=O)O (stereo not drawn) | 11.7µM | n | n | n | n
O=C(c1cccc(Cl)c1)N1CCC(=O)N([C@H](COCc2cccc(Cl)c2)Cc2ccccc2)CC1 | x | x | n | x | n
O=C(CCc1nnc(COc2ccccc2)o1)NCc1ccccc1C(F)(F)F | n | n | n | n | 17
COc1cc(S(=O)(=O)N2CC(=O)Nc3ccccc32)ccc1NC(C)=O | n | n | n | n | n
COC(=O)C/C=C/[C@@H](C)[C@@H](/C=N/O[C@@H](C)c1cn([C@H](CO)Cc2ccccc2)nn1)NS(=O)(=O)c1ccc(C)cc1 | 12µM | n | n | u | n
O=C(N/N=C/C(Cl)=C/c1ccccc1)c1ccco1 | u | n | 71 | 5.2µM | 51
COCC(C)NC(=O)c1noc2c1CCc1cc(OC)ccc1-2 (stereo not drawn) | n | n | 83 | n | 33
